# Test results: PubChem BioAssay
# Some of the results follow. Unmarked numbers belong to inactive results. Active and inactive are the calls of the source. Unless noted, no stated cut-off is given here; in the data, active means activation above about 20%; inactive means the rest.
# Target: Peroxisome proliferator-activated receptor gamma (Homo sapiens) (UniProt P37231)
# Assay: retested PPARg-SRC-2 recruitment enhancers – biochemical, HTS, confirmation (AID 1297; in the data active means activation above about 22%;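 further: 0% = vehicle alone and 100% = reference agonist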)
# Details: biochemical SRC-2 recruitment by PPARgamma; at 8 µM; active compounds read high
# Chain of Peroxisome proliferator-activated receptor gamma (Homo sapiens) (P37231 whole entry, looked up): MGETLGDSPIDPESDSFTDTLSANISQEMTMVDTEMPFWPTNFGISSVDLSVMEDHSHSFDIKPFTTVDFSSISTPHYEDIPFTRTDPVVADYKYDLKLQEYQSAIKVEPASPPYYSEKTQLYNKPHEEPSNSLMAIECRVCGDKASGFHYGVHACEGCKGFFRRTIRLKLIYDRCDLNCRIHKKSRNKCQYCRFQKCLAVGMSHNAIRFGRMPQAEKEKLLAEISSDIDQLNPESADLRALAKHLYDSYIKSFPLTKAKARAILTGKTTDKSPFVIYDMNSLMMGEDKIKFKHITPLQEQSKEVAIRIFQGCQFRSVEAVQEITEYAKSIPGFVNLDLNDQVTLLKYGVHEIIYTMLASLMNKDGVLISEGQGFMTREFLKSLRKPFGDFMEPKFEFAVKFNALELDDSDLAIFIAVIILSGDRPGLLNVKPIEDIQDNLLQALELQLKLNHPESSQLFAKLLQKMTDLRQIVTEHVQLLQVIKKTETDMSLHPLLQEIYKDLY
row,SMILES,activation
1,NC(=O)CSc1oc(-c2cccs2)nc1S(=O)(=O)c1ccccc1,40.9% (active)
2,CCn1c(=O)cc(SCC(=O)NCc2ccc3c(c2)OCO3)c2ccccc21,22.7% (active)
3,CCN(CCCNC(=O)CSc1cc(=O)n(C)c2cc(Cl)ccc12)Cc1ccccc1,29.4% (active)
4,CCOc1ccc(NC(=O)CSc2ncnc3c2sc2ccccc23)cc1,46% (active)
5,COC(=O)c1[nH]c2ccc(Br)cc2c1NC(=O)Oc1ccccc1,7.14%
6,CCc1c(-c2ccccc2)nc(N)c(C#N)c1-c1cccs1,11.1%
7,COC(=O)c1ccccc1SC1CC(=O)N(c2cccc(C)c2)C1=O (stereo not drawn),0.78%
8,Nc1ccc(Nc2ccccc2)cc1,10.1%
9,O=C(Oc1ccccc1)Oc1ccc2c(c1)oc(=O)c1ccccc12,27.9% (active)
10,CCOC(=O)C1CCN(C(=O)CSc2cc(=O)n(C)c3ccccc23)CC1,38.9% (active)
11,CSc1c(SCc2ccccc2)cnn(Cc2ccccc2)c1=O,34.4% (active)
12,CC(C(=O)N1CCOCC1)N1c2cccc3cccc(c23)S1(=O)=O (stereo not drawn),-0.94%
13,Cn1c(-c2sc3cc(C(F)(F)F)cnc3c2-c2ccccc2)n[nH]c1=S,89.8% (active)
14,Cc1cc(C)c2c(c1)cc(C)c1nnc(SCC(=O)Nc3cc(C)on3)n12,18.6%
15,CCn1c(SCC(=O)Nc2cccc(F)c2)nnc1-c1cc2cc(Br)ccc2o1,18%
16,Cc1ccc(-c2cc(C(=O)NCc3cn(C)nc3C)c3cc(Br)ccc3n2)cc1,25.7% (active)
17,CC(=O)c1sc2nc(SCC(=O)N3CCCCC3)[nH]c(=O)c2c1C,27.4% (active)
18,Cn1c(=O)cc(SCC(=O)N2CCCC2)c2cc(Cl)ccc21,60.1% (active)
19,OCC1(CCc2ccccc2)CCN(Cc2ccc3nsnc3c2)CC1,32.8% (active)
20,COC(=O)Cn1cc(C(=O)c2cccs2)c2ccccc21,-2.1%
21,CCN(/N=C/c1ccc(N(C)C)cc1)c1nc2ccccc2[nH]1,9.9%
22,Cc1cc(C)c2cc(CN(Cc3cccs3)Cc3nnnn3CC3CCCO3)c(=O)[nH]c2c1 (stereo not drawn),9.95%
23,Cc1ccc(OCC(=O)Nc2ccc(-c3nc4ncccc4o3)cc2)cc1,2.88%
24,CC(=O)n1c(C=Nc2ccccc2)c(O)c2ccccc21,2.33%
25,COc1ccc2c(Cl)c(-c3nnco3)sc2c1,20.4%
26,Fc1ccc(COc2cccc(-c3n[nH]c(=S)o3)c2)cc1,51.6% (active)
27,Cc1ccccc1-c1n[nH]c(=S)n1/N=C/c1ccc(-c2ccccc2Br)o1,33.5% (active)
28,O=C(CSc1c2c(nc3ccc(Cl)cc13)CCCC2)NCc1ccco1,19.2%
29,Cc1cc(N2C(=O)C(=O)/C(=C(/O)c3ccc(Cl)cc3)C2c2cccc(Br)c2)no1 (stereo not drawn),28.1% (active)

# Target: Peroxisome proliferator-activated receptor gamma (Homo sapiens) (UniProt P37231)
# Assay: retest of SRC-1 recruitment enhancers for PPARgamma – biochemical, confirmation (AID 1300);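 further: 0% = vehicle wells and 100% = reference agonist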
# Details: PPARgamma–SRC-1 coactivator recruitment biochemical assay; at 8 µM; active compounds read high
row,SMILES,activation
1,NC(=O)CSc1oc(-c2cccs2)nc1S(=O)(=O)c1ccccc1,34.8% (active)
2,CCn1c(=O)cc(SCC(=O)NCc2ccc3c(c2)OCO3)c2ccccc21,15.8%
3,CCN(CCCNC(=O)CSc1cc(=O)n(C)c2cc(Cl)ccc12)Cc1ccccc1,19.2%
4,CCOc1ccc(NC(=O)CSc2ncnc3c2sc2ccccc23)cc1,29.5% (active)
5,COC(=O)c1[nH]c2ccc(Br)cc2c1NC(=O)Oc1ccccc1,3.71%
6,CCc1c(-c2ccccc2)nc(N)c(C#N)c1-c1cccs1,13.3%
7,COC(=O)c1ccccc1SC1CC(=O)N(c2cccc(C)c2)C1=O (stereo not drawn),-2.36%
8,Nc1ccc(Nc2ccccc2)cc1,5.63%
9,O=C(Oc1ccccc1)Oc1ccc2c(c1)oc(=O)c1ccccc12,16.1%
10,CCOC(=O)C1CCN(C(=O)CSc2cc(=O)n(C)c3ccccc23)CC1,22.9% (active)
11,CSc1c(SCc2ccccc2)cnn(Cc2ccccc2)c1=O,28.5% (active)
12,CC(C(=O)N1CCOCC1)N1c2cccc3cccc(c23)S1(=O)=O (stereo not drawn),1.12%
13,Cn1c(-c2sc3cc(C(F)(F)F)cnc3c2-c2ccccc2)n[nH]c1=S,67% (active)
14,Cc1cc(C)c2c(c1)cc(C)c1nnc(SCC(=O)Nc3cc(C)on3)n12,17.6%
15,CCn1c(SCC(=O)Nc2cccc(F)c2)nnc1-c1cc2cc(Br)ccc2o1,15%
16,Cc1ccc(-c2cc(C(=O)NCc3cn(C)nc3C)c3cc(Br)ccc3n2)cc1,15.9%
17,CC(=O)c1sc2nc(SCC(=O)N3CCCCC3)[nH]c(=O)c2c1C,20.8% (active)
18,Cn1c(=O)cc(SCC(=O)N2CCCC2)c2cc(Cl)ccc21,41.1% (active)
19,OCC1(CCc2ccccc2)CCN(Cc2ccc3nsnc3c2)CC1,26.3% (active)
20,COC(=O)Cn1cc(C(=O)c2cccs2)c2ccccc21,0.95%
21,CCN(/N=C/c1ccc(N(C)C)cc1)c1nc2ccccc2[nH]1,6.2%
22,Cc1cc(C)c2cc(CN(Cc3cccs3)Cc3nnnn3CC3CCCO3)c(=O)[nH]c2c1 (stereo not drawn),11.9%
23,Cc1ccc(OCC(=O)Nc2ccc(-c3nc4ncccc4o3)cc2)cc1,8.01%
24,CC(=O)n1c(C=Nc2ccccc2)c(O)c2ccccc21,0.42%
25,COc1ccc2c(Cl)c(-c3nnco3)sc2c1,13.6%
26,Fc1ccc(COc2cccc(-c3n[nH]c(=S)o3)c2)cc1,39.9% (active)
27,Cc1ccccc1-c1n[nH]c(=S)n1/N=C/c1ccc(-c2ccccc2Br)o1,28.2% (active)
28,O=C(CSc1c2c(nc3ccc(Cl)cc13)CCCC2)NCc1ccco1,15.5%
29,Cc1cc(N2C(=O)C(=O)/C(=C(/O)c3ccc(Cl)cc3)C2c2cccc(Br)c2)no1 (stereo not drawn),18.8%
